# PubChem BioAssay (EPA / NIEHS)
# Inconclusive results are not listed. Calls of active or inactive are those of the source. The calls were made as follows, unless noted: active = hit-call score of the fitted dose curve at least 0.9, where 1 is the maximum; inconclusive = response in the unintended direction; inactive = score below 0.9.
# Key:
# [1] = ATG_TCF_b_cat_CIS: Attagene CIS-FACTORIAL HepG2 Assay for human T-Cell-Factor with beta-catenin (TCF/b-cat) (AID 2282965; active = hit-call score of the fitted dose curve at least 0.9, where 1 is the maximum; inactive = score below 0.9); details: HepG2 TCF/beta-catenin cis-reporter transcription, actives raise or lower the signal
# Procedure, shortened: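 Endogenous TCF/LEF activity read as reporter transcript level via RT-PCR and capillary electrophoresis fluorescence in transfected HepG2, 24 h exposure; gain or loss of signal fitted against DMSO controls.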
# [2] = ATG_TAL_CIS: Attagene CIS-FACTORIAL HepG2 Assay for human TAL Basal Promoter (AID 2282966; active = hit-call score of the fitted dose curve at least 0.9, where 1 is the maximum; inactive = score below 0.9;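 also: background control endpoint measuring basal TAL promoter reporter mRNA not a specific factor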); details: HepG2 Attagene cis-factorial TAL promoter reporter; actives raise or lower the signal
# Procedure, shortened: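 Transiently transfected HepG2 (cis-regulated reporter units), 24 h treatment, mRNA read by fluorescent CE after RT-PCR; bidirectional fit, DMSO baseline.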
# [3] = ATG_TGFb_CIS: Attagene CIS-FACTORIAL HepG2 Assay for human Transforming Growth Factor (TGF) (AID 2282967; active = hit-call score of the fitted dose curve at least 0.9, where 1 is the maximum; inactive = score below 0.9); details: HepG2 Attagene CIS TGFb reporter, mRNA transcription; actives raise or lower the signal
# Procedure, shortened: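 Transient MRTU transfection of HepG2 (FuGene 6). Dose 24 h. TriZol RNA, oligo(dT) RT, PCR, 6-FAM primer extension, HpaI cut, CE. Bidirectional fit, DMSO = baseline.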
# [4] = target: Nuclear receptor subfamily 1 group I member 3 (Homo sapiens) (UniProt Q14994); assay: ATG_CAR_TRANS: Attagene TRANS-FACTORIAL HepG2 Assay for human Constitutive Androstane Receptor (CAR) (AID 2282969); details: HepG2 Attagene TRANS-FACTORIAL CAR reporter;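 also: activators raise reporter mRNA above DMSO so AC50 marks induction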
# Procedure, shortened: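 Signal is reporter mRNA induction relative to DMSO, measured 24 h after dosing by RT-PCR with fluorescent primer extension and capillary electrophoresis. Human HepG2 liver cells carried transiently transfected chimeric NR-Gal4/GAL4-UAS reporter constructs.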
# [5] = target: X-box-binding protein 1 (Homo sapiens) (UniProt P17861); assay: ATG_Xbp1_CIS: Attagene CIS-FACTORIAL HepG2 Assay for human X-box Binding Protein 1 (XBP1) (AID 2282972; active = hit-call score of the fitted dose curve at least 0.9, where 1 is the maximum; inactive = score below 0.9); details: HepG2 XBP1 cis-element reporter, Attagene multiplex; actives raise or lower the signal
# Procedure, shortened: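 Reporter transcripts were quantified by RT-PCR with fluorescent primer extension and capillary electrophoresis after 24 h chemical exposure. Cells: transiently transfected HepG2 carrying cis-regulated reporter constructs; data fitted bidirectionally relative to DMSO.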
# [6] = ATG_GAL4_TRANS: Attagene TRANS-FACTORIAL HepG2 Assay for GAL4 (Internal Marker) (AID 2282976); details: HepG2 Attagene TRANS GAL4 internal marker reporter
# Procedure, shortened: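 HepG2 cells transiently transfected with multiplexed GAL4-UAS reporter constructs were dosed for 24 h. Reporter mRNA was measured by RT-PCR, 6-FAM primer extension, HpaI digestion and capillary electrophoresis, and gain of signal was fitted relative to DMSO.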
# [7] = target: Glucocorticoid receptor (Homo sapiens) (UniProt P04150); assay: ATG_GR_TRANS: Attagene TRANS-FACTORIAL HepG2 Assay for human Glucocorticoid Receptor (GR) (AID 2282978); details: HepG2 Attagene TRANS GR reporter, mRNA transcription;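 also: activators score as hits since higher reporter transcript over DMSO is fitted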
# Procedure, shortened: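 HepG2 transient transfection, multiple reporter units, GAL4-UAS under NR-GAL4 chimera control. 24 h treatment. Reporter mRNA by RT-PCR/CE fluorescence, DMSO as negative control.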
# [8] = target: Oxysterols receptor LXR-alpha (Homo sapiens) (UniProt Q13133); assay: ATG_LXRa_TRANS: Attagene TRANS-FACTORIAL HepG2 Assay for human Liver X Receptor alpha (LXRa) (AID 2282980); details: HepG2 Attagene TRANS reporter, LXRa transactivation
# Procedure, shortened: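 HepG2 cells were transiently transfected with multiplexed reporter units driven by chimeric LXRa–GAL4 fusion proteins, then dosed for 24 h. Reporter mRNA was quantified by RT-PCR, fluorescent labelling and capillary electrophoresis; gain of signal fitted against DMSO baseline.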
# [9] = ATG_M_06_TRANS: Attagene TRANS-FACTORIAL HepG2 Assay for M06 Transcription Factor (Internal Marker) (AID 2282983); details: HepG2 Attagene TRANS M06 internal marker reporter
# Procedure, shortened: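 In this multiplexed HepG2 system, compounds are incubated 24 h with cells carrying GAL4-UAS reporter units. Reporter RNA is amplified and resolved by capillary electrophoresis, and induction is scored against DMSO.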
# [10] = target: Nuclear receptor subfamily 4 group A member 2 (Homo sapiens) (UniProt P43354); assay: ATG_NURR1_TRANS: Attagene TRANS-FACTORIAL HepG2 Assay for human Nuclear Receptor Related Protein 1 (NURR1) (AID 2282985); details: HepG2 Attagene TRANS reporter, mRNA readout
# Procedure, shortened: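 Measures transcriptional activation by an exogenous NR-Gal4 chimera in transfected HepG2 liver cells. After 24 h, reporter RNA is reverse-transcribed, amplified and resolved by capillary electrophoresis; DMSO defines baseline.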
# [11] = ATG_VDRE_CIS: Attagene CIS-FACTORIAL HepG2 Assay for human Vitamin D Receptor Element (VDRE) (AID 2282968; active = hit-call score of the fitted dose curve at least 0.9, where 1 is the maximum; inactive = score below 0.9); details: HepG2 VDRE cis-reporter transcription, actives raise or lower the signal
# Procedure, shortened: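 Measures endogenous factor activity through cis-element-driven reporter transcripts in transiently transfected HepG2. Cells are treated 24 h; reporter mRNA is quantified by RT-PCR and capillary electrophoresis; fitting is bidirectional.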
# [12] = target: Estrogen receptor (Homo sapiens) (UniProt P03372); assay: ATG_ERa_TRANS: Attagene TRANS-FACTORIAL HepG2 Assay for human Estrogen Receptor alpha (ERa) (AID 2282970); details: HepG2 Attagene TRANS ERa GAL4 reporter, mRNA
# Procedure, shortened: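 One of 30 multiplexed endpoints from a HepG2 TRANS system, this one reports ERa-Gal4-driven reporter mRNA. Transcripts were quantified 24 hours post-dosing by fluorescent RT-PCR and capillary electrophoresis, with activity scored as induction over DMSO.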
# [13] = target: Oxysterols receptor LXR-beta (Homo sapiens) (UniProt P55055); assay: ATG_LXRb_TRANS: Attagene TRANS-FACTORIAL HepG2 Assay for human Liver X Receptor beta (LXRb) (AID 2282981); details: HepG2 Attagene TRANS GAL4-LXRb reporter, mRNA
# Procedure, shortened: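 After 24 h of chemical treatment, transfected HepG2 cells yield total RNA; reporter cDNA is PCR-amplified, FAM-labelled, HpaI-cut and run on capillary electrophoresis. Signal reflects chimeric LXRb-Gal4 activity on GAL4-UAS reporters.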
# [14] = ATG_M_32_TRANS: Attagene TRANS-FACTORIAL HepG2 Assay for M32 Transcription Factor (Internal Marker) (AID 2282984); details: HepG2 Attagene TRANS M32 internal marker reporter;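 also: transcript level of a background control reporter unit measured by RT-PCR and capillary electrophoresis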
# Procedure, shortened: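 Cell-based TRANS-format assay in HepG2: exogenous chimeric GAL4 reporter units transiently expressed, compounds applied 24 h. Reporter mRNA detected by RT-PCR plus capillary electrophoresis; this readout is an internal background marker.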
# [15] = target: Hepatocyte nuclear factor 4-alpha (Homo sapiens) (UniProt P41235); assay: ATG_HNF4a_TRANS: Attagene TRANS-FACTORIAL HepG2 Assay for human Hepatocyte Nuclear Factor 4 alpha (HNF4a) (AID 2282982); details: HepG2 HNF4a transactivation reporter, mRNA readout
# Procedure, shortened: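 Multiplexed reporter assay: transfected HepG2, 24 h exposure, total RNA → oligo(dT) RT → PCR → 6-FAM extension → HpaI digest → CE fluorescence. DMSO = negative control.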
# [16] = target: Transcriptional activator Myb (Homo sapiens) (UniProt P10242); assay: ATG_Myb_CIS: Attagene CIS-FACTORIAL HepG2 Assay for human Myeloblastosis (Myb) Proto-Oncogene Transcription Factor (AID 2282986; active = hit-call score of the fitted dose curve at least 0.9, where 1 is the maximum; inactive = score below 0.9); details: HepG2 Attagene CIS-FACTORIAL Myb reporter transcription; actives raise or lower the signal
# Procedure, shortened: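 Multiplexed cis-reporter system in HepG2: transient transfection, 24 h treatment, mRNA readout by RT-PCR and capillary electrophoresis. Both increases and decreases are scored versus DMSO negative control.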
# [17] = target: Steroid hormone receptor ERR1 (Homo sapiens) (UniProt P11474); assay: ATG_ERRa_TRANS: Attagene TRANS-FACTORIAL HepG2 Assay for human Estrogen-Related Receptor alpha (ERRa) (AID 2282971); details: HepG2 Attagene TRANS reporter, ERRa transactivation
# Procedure, shortened: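 HepG2 cells transiently transfected with multiplexed GAL4-UAS reporter units reading chimeric ERRa-Gal4 activity; 24 h compound exposure. Reporter mRNA measured by RT-PCR, 6-FAM labelling, HpaI digest and capillary electrophoresis; gain of signal fitted versus DMSO baseline.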
# [18] = ATG_M_19_TRANS: Attagene TRANS-FACTORIAL HepG2 Assay for M19 Transcription Factor (Internal Marker) (AID 2282974); details: HepG2 Attagene TRANS-FACTORIAL M19 internal marker reporter
# Procedure, shortened: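 Gain-of-signal in reporter mRNA, relative to DMSO, was scored from capillary electrophoresis fluorescence. HepG2 cells carried transiently transfected multiple reporter transcription units and were incubated with test chemicals for 24 h.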
# [19] = target: Estrogen-related receptor gamma (Homo sapiens) (UniProt P62508); assay: ATG_ERRg_TRANS: Attagene TRANS-FACTORIAL HepG2 Assay for human Estrogen-Related Receptor gamma (ERRg) (AID 2282977); details: HepG2 Attagene TRANS reporter, ERRg transactivation;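 also: hits increase reporter signal over DMSO so potencies reflect activators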
# Procedure, shortened: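 Exogenous NR-Gal4 chimera activity was assessed in HepG2 cells bearing transfected GAL4-UAS reporters. After 24 h dosing, total RNA underwent RT-PCR, fluorescent primer extension and HpaI digestion before capillary electrophoresis, with gain of signal scored against DMSO.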
# Chain of X-box-binding protein 1 (Homo sapiens) (P17861 whole entry, looked up): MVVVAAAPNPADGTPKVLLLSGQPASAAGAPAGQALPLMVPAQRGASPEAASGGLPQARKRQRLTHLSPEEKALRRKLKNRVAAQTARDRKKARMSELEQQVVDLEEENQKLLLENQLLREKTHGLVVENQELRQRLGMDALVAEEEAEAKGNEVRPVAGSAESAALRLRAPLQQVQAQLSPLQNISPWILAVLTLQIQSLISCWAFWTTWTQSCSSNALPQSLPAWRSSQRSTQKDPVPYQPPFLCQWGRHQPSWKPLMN
# Chain of Nuclear receptor subfamily 4 group A member 2 (Homo sapiens) (P43354 whole entry, looked up, the tested form may be a part): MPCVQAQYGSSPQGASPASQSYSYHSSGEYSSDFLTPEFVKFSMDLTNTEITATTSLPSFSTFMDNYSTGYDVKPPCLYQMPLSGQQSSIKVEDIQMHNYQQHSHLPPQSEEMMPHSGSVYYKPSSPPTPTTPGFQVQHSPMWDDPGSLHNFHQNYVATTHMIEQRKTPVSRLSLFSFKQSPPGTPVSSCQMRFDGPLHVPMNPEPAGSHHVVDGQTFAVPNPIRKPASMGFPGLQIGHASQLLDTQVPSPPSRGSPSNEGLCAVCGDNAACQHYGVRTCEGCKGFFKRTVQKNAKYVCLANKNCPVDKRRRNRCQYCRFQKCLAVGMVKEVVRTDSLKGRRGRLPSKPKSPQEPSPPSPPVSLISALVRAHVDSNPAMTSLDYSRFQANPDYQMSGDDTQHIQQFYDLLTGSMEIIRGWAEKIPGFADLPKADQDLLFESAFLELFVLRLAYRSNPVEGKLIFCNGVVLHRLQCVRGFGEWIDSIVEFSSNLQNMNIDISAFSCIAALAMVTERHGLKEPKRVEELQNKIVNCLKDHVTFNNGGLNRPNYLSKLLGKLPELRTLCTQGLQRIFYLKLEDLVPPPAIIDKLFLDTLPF
# Chain of Oxysterols receptor LXR-alpha (Homo sapiens) (Q13133 whole entry, looked up, the tested form may be a part): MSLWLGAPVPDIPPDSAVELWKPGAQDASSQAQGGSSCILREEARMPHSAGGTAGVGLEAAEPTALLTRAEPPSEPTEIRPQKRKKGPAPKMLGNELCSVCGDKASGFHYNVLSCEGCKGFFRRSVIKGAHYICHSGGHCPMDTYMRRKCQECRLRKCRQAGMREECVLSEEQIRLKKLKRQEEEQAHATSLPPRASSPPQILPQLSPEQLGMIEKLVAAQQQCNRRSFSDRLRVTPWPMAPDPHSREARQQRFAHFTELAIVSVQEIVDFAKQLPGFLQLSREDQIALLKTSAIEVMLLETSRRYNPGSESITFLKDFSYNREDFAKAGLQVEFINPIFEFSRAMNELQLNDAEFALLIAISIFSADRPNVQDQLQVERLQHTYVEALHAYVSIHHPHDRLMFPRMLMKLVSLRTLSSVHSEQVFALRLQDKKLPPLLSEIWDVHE
# Chain of Oxysterols receptor LXR-beta (Homo sapiens) (P55055 whole entry, looked up, the tested form may be a part): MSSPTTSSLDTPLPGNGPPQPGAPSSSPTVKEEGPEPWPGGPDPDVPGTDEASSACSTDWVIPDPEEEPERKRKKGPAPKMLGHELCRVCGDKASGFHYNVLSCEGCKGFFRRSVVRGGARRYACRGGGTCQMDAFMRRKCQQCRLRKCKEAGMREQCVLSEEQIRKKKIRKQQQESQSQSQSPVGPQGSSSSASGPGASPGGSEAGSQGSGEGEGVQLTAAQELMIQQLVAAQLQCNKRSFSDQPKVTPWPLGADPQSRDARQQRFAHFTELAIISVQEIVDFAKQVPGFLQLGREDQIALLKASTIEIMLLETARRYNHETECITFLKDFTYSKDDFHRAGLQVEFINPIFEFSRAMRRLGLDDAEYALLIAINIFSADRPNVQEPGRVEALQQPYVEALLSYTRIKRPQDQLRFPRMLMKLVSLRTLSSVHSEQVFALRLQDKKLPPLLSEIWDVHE
# Chain of Transcriptional activator Myb (Homo sapiens) (P10242 whole entry, looked up): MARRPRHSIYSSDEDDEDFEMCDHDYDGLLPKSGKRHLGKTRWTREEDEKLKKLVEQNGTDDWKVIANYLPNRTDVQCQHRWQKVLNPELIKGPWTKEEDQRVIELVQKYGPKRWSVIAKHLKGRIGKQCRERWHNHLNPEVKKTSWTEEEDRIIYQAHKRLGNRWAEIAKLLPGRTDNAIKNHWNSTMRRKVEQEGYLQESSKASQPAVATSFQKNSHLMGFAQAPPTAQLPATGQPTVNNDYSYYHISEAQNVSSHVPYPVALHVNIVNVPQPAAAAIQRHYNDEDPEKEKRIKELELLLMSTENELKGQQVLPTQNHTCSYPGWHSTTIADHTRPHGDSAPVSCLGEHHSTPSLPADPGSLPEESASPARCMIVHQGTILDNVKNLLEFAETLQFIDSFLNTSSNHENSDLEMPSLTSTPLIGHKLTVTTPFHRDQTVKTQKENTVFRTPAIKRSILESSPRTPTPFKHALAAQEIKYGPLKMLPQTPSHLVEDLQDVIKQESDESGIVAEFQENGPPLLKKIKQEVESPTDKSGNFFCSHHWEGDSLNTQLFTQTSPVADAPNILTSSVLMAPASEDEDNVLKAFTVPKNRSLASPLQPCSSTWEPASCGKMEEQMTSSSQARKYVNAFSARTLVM
# Chain of Hepatocyte nuclear factor 4-alpha (Homo sapiens) (P41235 whole entry, looked up): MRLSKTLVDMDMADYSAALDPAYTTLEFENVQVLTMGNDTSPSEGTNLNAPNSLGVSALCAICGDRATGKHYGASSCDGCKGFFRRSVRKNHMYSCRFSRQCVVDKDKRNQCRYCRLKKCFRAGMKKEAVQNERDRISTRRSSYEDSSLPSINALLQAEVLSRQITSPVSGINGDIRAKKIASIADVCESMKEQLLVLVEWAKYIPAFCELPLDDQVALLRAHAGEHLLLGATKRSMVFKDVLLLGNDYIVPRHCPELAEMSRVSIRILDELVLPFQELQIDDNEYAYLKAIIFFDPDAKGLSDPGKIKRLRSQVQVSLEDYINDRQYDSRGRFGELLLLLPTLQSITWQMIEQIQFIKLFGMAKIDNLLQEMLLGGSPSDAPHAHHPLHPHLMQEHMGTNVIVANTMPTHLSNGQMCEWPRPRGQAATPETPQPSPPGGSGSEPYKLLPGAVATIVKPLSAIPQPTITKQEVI
# Chain of Glucocorticoid receptor (Homo sapiens) (P04150 whole entry, looked up, the tested form may be a part): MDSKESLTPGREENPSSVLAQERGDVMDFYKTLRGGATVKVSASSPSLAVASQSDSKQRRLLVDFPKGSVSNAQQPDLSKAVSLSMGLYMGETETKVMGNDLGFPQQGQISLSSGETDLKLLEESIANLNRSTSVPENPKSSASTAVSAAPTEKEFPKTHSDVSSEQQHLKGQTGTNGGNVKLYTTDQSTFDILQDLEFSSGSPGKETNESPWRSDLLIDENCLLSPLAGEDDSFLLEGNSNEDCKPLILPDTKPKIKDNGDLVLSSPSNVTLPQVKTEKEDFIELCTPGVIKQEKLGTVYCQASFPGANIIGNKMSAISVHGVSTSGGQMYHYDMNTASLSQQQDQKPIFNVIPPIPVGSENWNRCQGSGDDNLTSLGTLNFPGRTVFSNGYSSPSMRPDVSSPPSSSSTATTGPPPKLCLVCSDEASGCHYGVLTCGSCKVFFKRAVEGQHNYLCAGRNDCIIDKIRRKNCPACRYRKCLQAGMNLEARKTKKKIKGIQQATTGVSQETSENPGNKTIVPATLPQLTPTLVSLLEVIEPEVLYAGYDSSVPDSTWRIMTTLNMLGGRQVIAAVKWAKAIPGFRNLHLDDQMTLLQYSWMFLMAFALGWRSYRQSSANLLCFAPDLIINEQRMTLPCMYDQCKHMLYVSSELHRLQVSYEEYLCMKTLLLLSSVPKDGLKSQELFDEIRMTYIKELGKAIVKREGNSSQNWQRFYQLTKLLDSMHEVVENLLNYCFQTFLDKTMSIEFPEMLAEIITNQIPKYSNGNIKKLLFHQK
# Chain of Nuclear receptor subfamily 1 group I member 3 (Homo sapiens) (Q14994 whole entry, looked up, the tested form may be a part): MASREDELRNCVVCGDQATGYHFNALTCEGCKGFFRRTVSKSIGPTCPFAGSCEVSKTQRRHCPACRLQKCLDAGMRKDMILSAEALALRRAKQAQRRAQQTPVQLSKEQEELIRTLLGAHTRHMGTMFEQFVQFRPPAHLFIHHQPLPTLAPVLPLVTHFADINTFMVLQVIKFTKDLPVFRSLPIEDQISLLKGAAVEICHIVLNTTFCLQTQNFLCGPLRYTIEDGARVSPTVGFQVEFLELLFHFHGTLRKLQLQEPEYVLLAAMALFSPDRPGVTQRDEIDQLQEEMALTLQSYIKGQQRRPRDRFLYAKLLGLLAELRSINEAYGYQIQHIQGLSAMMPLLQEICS
# Chain of Steroid hormone receptor ERR1 (Homo sapiens) (P11474 whole entry, looked up, the tested form may be a part): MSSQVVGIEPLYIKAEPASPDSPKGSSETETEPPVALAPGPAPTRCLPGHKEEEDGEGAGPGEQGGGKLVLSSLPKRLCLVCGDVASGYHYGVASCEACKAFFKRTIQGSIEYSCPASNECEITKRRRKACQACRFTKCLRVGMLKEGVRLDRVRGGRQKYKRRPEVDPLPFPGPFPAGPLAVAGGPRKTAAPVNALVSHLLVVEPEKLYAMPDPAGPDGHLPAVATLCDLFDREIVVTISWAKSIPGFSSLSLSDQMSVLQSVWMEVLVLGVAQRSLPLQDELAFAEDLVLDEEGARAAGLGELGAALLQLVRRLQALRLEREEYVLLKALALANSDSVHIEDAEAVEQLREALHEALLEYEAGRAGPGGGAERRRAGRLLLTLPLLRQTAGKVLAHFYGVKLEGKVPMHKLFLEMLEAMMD
# Chain of Estrogen-related receptor gamma (Homo sapiens) (P62508 whole entry, looked up, the tested form may be a part): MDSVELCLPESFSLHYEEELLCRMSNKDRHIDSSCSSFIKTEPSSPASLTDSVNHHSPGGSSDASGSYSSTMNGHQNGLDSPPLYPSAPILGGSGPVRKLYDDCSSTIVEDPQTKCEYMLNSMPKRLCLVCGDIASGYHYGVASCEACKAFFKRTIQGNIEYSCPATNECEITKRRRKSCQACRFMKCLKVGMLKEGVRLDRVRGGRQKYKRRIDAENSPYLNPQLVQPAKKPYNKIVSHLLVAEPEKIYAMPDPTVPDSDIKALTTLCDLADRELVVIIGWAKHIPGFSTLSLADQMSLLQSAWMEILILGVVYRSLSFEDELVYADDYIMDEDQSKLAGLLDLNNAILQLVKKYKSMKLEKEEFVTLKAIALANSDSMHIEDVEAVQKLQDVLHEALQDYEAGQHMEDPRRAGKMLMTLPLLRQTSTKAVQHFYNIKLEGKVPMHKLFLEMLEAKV
structure (smiles),measurement,setting,value
CCCCC(CC)COC(=O)CC(C(=O)OCC(CC)CCCC)S(=O)(=O)O (stereo unspecified),outcome,[1],inactive
same,outcome,[2],inactive
same,outcome,[3],inactive
same,outcome,[4],inactive
same,outcome,[5],inactive
same,outcome,[6],inactive
same,outcome,[7],inactive
same,outcome,[8],inactive
same,outcome,[9],inactive
same,outcome,[10],inactive
COC(=O)c1ccc(O)cc1,outcome,[1],inactive
same,outcome,[2],inactive
same,outcome,[3],inactive
same,outcome,[11],inactive
same,AC50,[12],63.8 µM (active)
same,outcome,[5],inactive
same,outcome,[8],inactive
same,outcome,[13],inactive
same,outcome,[9],inactive
same,outcome,[14],inactive
same,outcome,[10],inactive
CC(=O)Oc1ccccc1C(=O)O,AC50,[1],162 µM (active)
same,outcome,[2],inactive
same,outcome,[3],inactive
same,AC50,[11],82.9 µM (active)
same,outcome,[5],inactive
same,outcome,[7],inactive
same,AC50,[8],71.6 µM (active)
same,AC50,[13],100 µM (active)
same,outcome,[15],inactive
same,outcome,[9],inactive
same,AC50,[10],100 µM (active)
same,outcome,[16],inactive
FC(F)(F)C(F)(F)C(F)(F)C(F)(F)C(F)(F)C(F)(F)CCI,outcome,[1],inactive
same,outcome,[2],inactive
same,outcome,[3],inactive
same,outcome,[11],inactive
same,outcome,[4],inactive
same,outcome,[5],inactive
same,outcome,[8],inactive
same,outcome,[13],inactive
same,outcome,[9],inactive
same,outcome,[14],inactive
CCCCCC(=O)O,outcome,[1],inactive
same,outcome,[2],inactive
same,outcome,[3],inactive
same,outcome,[11],inactive
same,outcome,[17],inactive
same,outcome,[5],inactive
same,outcome,[18],inactive
same,outcome,[19],inactive
same,outcome,[13],inactive
same,outcome,[15],inactive
same,outcome,[9],inactive
same,outcome,[10],inactive
same,outcome,[16],inactive
